“And” between values parts separate entries of the source, which are not always exact repeats. Identical values can stand only once. The source made the active and inactive calls. Unless noted, the rule behind the calls is not given here.
Columns and labels:
[1] = tested on: Wnt5a (protein binding on small-molecule microarray); assay: Wnt5a binders on small-molecule microarray, primary screen, biophysical, 635/667 nm fluorescence (AID 1142); details: 635 nm fluorescence, higher = more signal;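 note: fluorescence read at 667 nm with signal to noise per printed feature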
[2] = cell viability in Huh7 cells, primary screen, cytotoxicity control for HCV replication inhibitor project, CellTiter-Glo luminescence, basal, 48 h (AID 1143); details: Huh7 HCV replicon, higher = more signal, called active from +8 up or from −8 down;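 note: Huh7 hepatoma cells carrying a hepatitis C replication reporter with no stimulus; test concentration not given here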
[3] = P. aeruginosa biofilm formation inhibitors, primary screen, PAO1 strain, BacTiter-Glo luminescence, LB-PBS (AID 1144); details: 12 h, higher = more signal
[4] = CREB reporter modulators without forskolin, primary screen, cell-based, PC12, CRE-LacZ reporter, unstimulated (AID 1145); details: no forskolin, luminescence, 4.5 h, higher = more signal, called active from +8 up or from −8 down
[5] = CREB reporter modulators under forskolin, primary screen, cell-based, PC12, CRE-LacZ reporter, forskolin-stimulated (AID 1146); details: luminescence, 4.5 h, higher = more signal, called active from +8 up or from −8 down;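 note: PC12 cells with 6xCRE LacZ reporter stimulated by forskolin 10 µM; beta-galactosidase reporter signal reflecting CREB driven transcription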
[6] = target: Streptavidin (Streptomyces avidinii) (UniProt P22629); assay: streptavidin binders on small-molecule microarray, primary screen, artefact control for SMM compound annotation, biophysical, 635/667 nm fluorescence (AID 1147); details: streptavidin binding, higher = more signal;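 note: signal reflects streptavidin binding to arrayed compounds as a control protein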
[7] = small-molecule binders of probe aInhba, primary screen, biochemical, small-molecule microarray, 635/667 nm fluorescence (AID 1148); details: higher = more signal;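 note: score merges 667nm spot fluorescence with signal-to-noise for antibody binding to printed compounds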
Torsin-1A (Homo sapiens) [8] = target: Torsin-1A (Homo sapiens) (UniProt O14656); assay: torsin A binders from cell lysate, primary screen, small-molecule microarray, wild-type, 635/667 nm (AID 1149); details: COS7 hTOR1A-WT lysate, 635 nm fluorescence, higher = more signal
Torsin-1A (Homo sapiens) [9] = target: Torsin-1A (Homo sapiens) (UniProt O14656); assay: small-molecule binders of mutant TOR1A in lysate, primary screen, cell lysate, small-molecule microarray, COS7 lysate, 635/667 nm fluorescence (AID 1150); details: COS7 hTOR1A mutant lysate, 635 nm fluorescence, higher = more signal;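 note: score pools 667 nm emission and signal to noise measuring lysate protein binding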
[10] = tested on: Sonic hedgehog protein (Shh); assay: small-molecule binders of Shh protein, primary screen, biochemical, small-molecule microarray, 635/667 nm fluorescence (AID 1151); details: small-molecule microarray binding, 635 nm fluorescence; higher = more signal;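 note: Shh protein binding to compounds spotted on small-molecule microarray slides; score combines spot fluorescence intensity with signal-to-noise across triplicate slides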
[11] = E. coli DRC41 culture turbidity changes, primary screen, E. coli filamentation inducer project, strain DRC41, OD650, 48 h (AID 1152);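 note: E. coli MC1000 strain DRC41 lacking acrAB efflux pump and sulA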; details: E. coli DRC41 (acrAB sulA), higher = more signal, called active from +8 up or from −8 down
[12] = small-molecule binders of probe aLefty1, primary screen, biochemical, small-molecule microarray, 635/667 nm fluorescence (AID 1153); details: higher = more signal;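 note: score merges spot fluorescence with signal-to-noise ratio from the scanned slide images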
[13] = PSAC antagonists in infected red cells, primary screen, cell-based, P. falciparum Indochina, OD700, 1 h (AID 1154); details: P. falciparum Indochina infected RBC osmotic lysis, higher = more signal, called active from +8 up or from −8 down
[14] = PSAC antagonists in infected red cells, primary screen, cell-based, P. falciparum Indochina, OD700, 2 h (AID 1155);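 note: lysis reports solute entry through the parasite surface anion channel PSAC; channel blockers reduce lysis of infected cells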; details: P. falciparum Indochina infected erythrocytes, osmotic lysis OD700; higher = more signal, called active from +8 up or from −8 down
[15] = osmotic lysis modulators in infected erythrocytes, primary screen, PSAC antagonist project, cell-based, P. falciparum Indochina, OD700, 3 h (AID 1156); details: higher = more signal, called active from +8 up or from −8 down
[16] = PSAC antagonists in infected red cells, primary screen, cell-based, P. falciparum Indochina, OD700, 18 h (AID 1157); details: P. falciparum Indochina infected erythrocytes, osmotic lysis OD700, 18 h; higher = more signal, called active from +8 up or from −8 down
[17] = modulators of S6 phosphorylation in cells, primary screen, cell-based, A549, cytoblot, luminescence, serum-stimulated (AID 1158); details: A549 phospho-S6 cytoblot, 5 h, higher = more signal;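 note: serum-stimulated A549 lung adenocarcinoma cells; signal is phosphorylated S6 detected by cytoblot immunostaining with HRP secondary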
[18] = target: NADPH oxidase 2 (Homo sapiens) (UniProt P04839); assay: NOX2-dependent H2O2 signal modulators, primary screen, NOX inhibitor project, cell-based, HEK293-NOX2, PMA-stimulated, Amplex Red fluorescence (AID 1159); details: 45 min, higher = more signal, called active from +8 up or from −8 down; note: test concentration not given here
[19] = target: NADPH oxidase 4 (Homo sapiens) (UniProt Q9NPH5); assay: NOX4-dependent H2O2 signal modulators, primary screen, NOX inhibitor project, cell-based, HEK293-NOX4, tetracycline-induced, Amplex Red fluorescence (AID 1160); details: 45 min, higher = more signal, called active from +8 up or from −8 down
[20] = target: NADPH oxidase 5 (Homo sapiens) (UniProt Q96PH1); assay: NOX5-dependent H2O2 signal modulators, primary screen, NOX inhibitor project, cell-based, HEK293-NOX5, Amplex Red fluorescence (AID 1161); details: HEK293-NOX5, ionomycin, 45 min, higher = more signal
Sequence of NADPH oxidase 5 (Homo sapiens) (Q96PH1 whole entry, looked up): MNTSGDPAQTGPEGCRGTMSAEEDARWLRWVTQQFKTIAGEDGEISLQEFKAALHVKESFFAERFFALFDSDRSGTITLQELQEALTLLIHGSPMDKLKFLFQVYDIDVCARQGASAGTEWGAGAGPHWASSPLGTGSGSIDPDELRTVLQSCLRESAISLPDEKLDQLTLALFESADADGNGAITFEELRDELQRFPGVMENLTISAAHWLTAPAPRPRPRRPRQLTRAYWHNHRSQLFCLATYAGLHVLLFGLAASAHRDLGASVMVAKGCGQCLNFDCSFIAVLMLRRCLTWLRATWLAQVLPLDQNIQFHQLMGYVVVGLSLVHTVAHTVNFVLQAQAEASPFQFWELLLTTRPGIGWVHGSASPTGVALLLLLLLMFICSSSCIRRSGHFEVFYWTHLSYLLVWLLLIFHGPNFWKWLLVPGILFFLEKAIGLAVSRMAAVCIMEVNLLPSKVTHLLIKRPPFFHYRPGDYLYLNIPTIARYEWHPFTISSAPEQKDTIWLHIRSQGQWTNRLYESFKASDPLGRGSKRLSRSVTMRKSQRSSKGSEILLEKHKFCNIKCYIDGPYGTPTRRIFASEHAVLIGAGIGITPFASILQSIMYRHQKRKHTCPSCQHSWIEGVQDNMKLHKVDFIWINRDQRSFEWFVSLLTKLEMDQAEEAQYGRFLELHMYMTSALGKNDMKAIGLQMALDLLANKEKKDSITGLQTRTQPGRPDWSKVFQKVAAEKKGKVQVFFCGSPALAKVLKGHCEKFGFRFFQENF

Sequence of Streptavidin (Streptomyces avidinii) (P22629 whole entry, looked up): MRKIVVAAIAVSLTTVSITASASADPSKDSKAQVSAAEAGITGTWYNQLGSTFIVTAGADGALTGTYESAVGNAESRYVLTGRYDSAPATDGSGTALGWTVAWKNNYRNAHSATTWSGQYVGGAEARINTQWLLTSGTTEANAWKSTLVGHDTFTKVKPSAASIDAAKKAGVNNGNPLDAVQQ
Sequence of NADPH oxidase 2 (Homo sapiens) (P04839 whole entry, looked up): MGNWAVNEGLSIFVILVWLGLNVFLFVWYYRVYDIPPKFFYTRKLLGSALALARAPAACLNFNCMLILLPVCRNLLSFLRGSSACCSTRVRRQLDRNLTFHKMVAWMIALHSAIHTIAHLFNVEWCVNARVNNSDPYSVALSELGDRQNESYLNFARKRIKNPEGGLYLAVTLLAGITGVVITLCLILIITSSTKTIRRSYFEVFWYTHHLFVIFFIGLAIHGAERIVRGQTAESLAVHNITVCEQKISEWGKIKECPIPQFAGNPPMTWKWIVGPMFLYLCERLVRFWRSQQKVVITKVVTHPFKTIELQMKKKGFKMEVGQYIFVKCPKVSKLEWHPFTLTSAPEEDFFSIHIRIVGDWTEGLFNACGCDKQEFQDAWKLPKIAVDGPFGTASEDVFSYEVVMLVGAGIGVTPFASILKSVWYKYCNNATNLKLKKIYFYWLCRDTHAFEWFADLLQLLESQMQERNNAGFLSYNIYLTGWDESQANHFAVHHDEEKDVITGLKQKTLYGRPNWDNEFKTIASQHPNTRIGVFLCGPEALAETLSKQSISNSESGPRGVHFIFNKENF
Sequence of Torsin-1A (Homo sapiens) (O14656 whole entry, looked up): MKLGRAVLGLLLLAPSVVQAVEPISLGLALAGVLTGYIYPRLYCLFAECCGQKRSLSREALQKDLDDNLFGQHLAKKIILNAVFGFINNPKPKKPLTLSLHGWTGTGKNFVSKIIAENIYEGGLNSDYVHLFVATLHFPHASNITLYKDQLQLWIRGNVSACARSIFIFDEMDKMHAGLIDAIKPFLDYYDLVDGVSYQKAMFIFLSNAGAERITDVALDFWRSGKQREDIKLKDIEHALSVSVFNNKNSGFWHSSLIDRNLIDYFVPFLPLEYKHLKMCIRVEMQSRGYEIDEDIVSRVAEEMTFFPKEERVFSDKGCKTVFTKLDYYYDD
Sequence of NADPH oxidase 4 (Homo sapiens) (Q9NPH5 whole entry, looked up): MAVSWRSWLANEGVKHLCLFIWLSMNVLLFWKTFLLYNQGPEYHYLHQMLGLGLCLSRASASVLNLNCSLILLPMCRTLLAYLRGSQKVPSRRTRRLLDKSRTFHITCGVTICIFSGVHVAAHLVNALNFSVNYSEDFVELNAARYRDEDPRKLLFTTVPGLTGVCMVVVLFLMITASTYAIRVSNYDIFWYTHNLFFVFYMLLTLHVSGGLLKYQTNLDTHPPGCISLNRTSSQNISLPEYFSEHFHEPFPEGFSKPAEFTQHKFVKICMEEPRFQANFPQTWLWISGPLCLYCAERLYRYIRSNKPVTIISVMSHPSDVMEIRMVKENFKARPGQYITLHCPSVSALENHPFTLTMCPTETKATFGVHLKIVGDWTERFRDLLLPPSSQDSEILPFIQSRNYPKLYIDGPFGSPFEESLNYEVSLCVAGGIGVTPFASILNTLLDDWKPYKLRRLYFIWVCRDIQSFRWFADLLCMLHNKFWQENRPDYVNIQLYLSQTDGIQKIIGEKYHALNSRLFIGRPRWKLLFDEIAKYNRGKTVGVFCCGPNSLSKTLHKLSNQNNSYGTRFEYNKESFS

Row | Compound | composite z-score [1] | z-score [2] | z-score [3] | z-score [4] | z-score [5] | composite z-score [6] | composite z-score [7] | composite z-score (Torsin-1A (Homo sapiens) [8]) | composite z-score (Torsin-1A (Homo sapiens) [9]) | composite z-score [10] | z-score [11] | composite z-score [12] | z-score [13] | z-score [14] | z-score [15] | z-score [16] | z-score [17] | z-score [18] | z-score [19] | z-score [20]
1 | C=CCN(C(=O)C1N(c2ccc(CCO)cc2)C(=O)C2C(C(=O)O)C3C=CC21O3)c1ccc(OC)cc1 (stereo not given) | -0.416 and -0.717 | -0.0172 (inactive) and -1.2 (inactive) | -0.143 (inactive) and -1.34 (inactive) | 0.333 (inactive) and -1.97 (inactive) | -0.0772 (inactive) and -0.526 (inactive) | -0.683 and -1.98 | -0.0066 and -0.311 | -1.29 and -2.7 | -0.584 and -1.23 | -0.141 and -1.28 | -0.0883 (inactive) and 1.76 (inactive) | -0.147 and -0.216 | 2.34 (inactive) and 0.289 (inactive) | 0.752 (inactive) and -0.136 (inactive) | -0.0787 (inactive) and -0.0798 (inactive) | 0.258 (inactive) and 0.284 (inactive) | 0.0631 and 2.4 | 1.27 (inactive) and -0.00582 (inactive) | -1.05 (inactive) and -0.234 (inactive) | 2.64 and -0.701
2 | C=C[C@H](OC)[C@@H](O)c1ccc(O)c(F)c1 | -0.542 and -1.18 | -0.217 (inactive) and -0.324 (inactive) | -0.263 (inactive) and -1.21 (inactive) | 1.53 (inactive) and 0.353 (inactive) | 1.41 (inactive) and 0.473 (inactive) | -1.42 and -1.09 | -0.409 and -0.32 | -1.55 and -3.36 | -1.77 and -2.26 | -1.28 and -0.249 | -0.809 (inactive) and 0.573 (inactive) | -0.266 and -0.148 | -0.0463 (inactive) and 0.351 (inactive) | 0.125 (inactive) and 0.702 (inactive) | -0.389 (inactive) and -0.0295 (inactive) | -0.138 (inactive) and 0.403 (inactive) | -0.141 and 0.723 | -1.01 (inactive) and -0.872 (inactive) | -0.137 (inactive) and -0.407 (inactive) | 0.0933 and -0.503
3 | C=CCN(C(=O)C1N(c2c(Cl)cccc2CO)C(=O)C2C(C(=O)O)C3C=CC21O3)c1ccc(OC)cc1 (stereo not given) | -0.898 and -0.782 | -0.443 (inactive) and -0.172 (inactive) | -0.927 (inactive) and -0.513 (inactive) | -0.623 (inactive) and 0.0645 (inactive) | -0.297 (inactive) and -0.684 (inactive) | -1 and -1.55 | -0.874 and -0.379 | -2.69 and -1.75 | -1.94 and -1.61 | -1.22 and -0.893 | 0.971 (inactive) and 2.55 (inactive) | -1.1 and -0.253 | 2.56 (inactive) and -0.975 (inactive) | 0.516 (inactive) and -1.35 (inactive) | 0.336 (inactive) and -0.988 (inactive) | 0.287 (inactive) and -1.34 (inactive) | -0.403 and 1.78 | 0.868 (inactive) and -0.148 (inactive) | -0.286 (inactive) and -0.651 (inactive) | -0.136 and 0.192

— PubChem BioAssay
